Data taken from the supplement of paper PMC6555819.

What was measured:
Assay in all cases: PBM binding z-score (relative to random genomic background probes); higher = stronger binding; sequences stand for … in GC…GCGATTGACAGCGTAGAATGAAGG
[1] = tested on: FXR:RXRa (NR concentration 270 nM, RXRa partner concentration 90 nM)
In short: (§1)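 Ligand-free nuclear receptor dimers were bound for 1 h to custom Agilent 4×180K protein-binding microarrays. Detection used antibodies against each partner (one per run). Binding z-scores rest on regression-normalized fluorescence, with random background probes as the reference.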

[2] = tested on: LXRa:RXRa (NR concentration 270 nM, RXRa partner concentration 90 nM)
In short: as §1

[3] = tested on: LXRa homodimer (NR concentration 270 nM)
In short: as §1

[4] = tested on: LXRb:RXRa (NR concentration 270 nM, RXRa partner concentration 90 nM)
In short: as §1

[5] = tested on: LXRb homodimer (NR concentration 270 nM)
In short: as §1

[6] = tested on: PPARa:RXRa (NR concentration 270 nM, RXRa partner concentration 90 nM)
In short: as §1

[7] = tested on: PPARg:RXRa (NR concentration 180 nM, RXRa partner concentration 90 nM)
In short: as §1

[8] = tested on: PPARg:RXRa 270nM:90nM, anti-RXR (NR concentration 270 nM, RXRa partner concentration 90 nM)
In short: as §1

[9] = tested on: PPARg:RXRa 30nM:10nM, anti-RXR (NR concentration 30 nM, RXRa partner concentration 10 nM)
In short: as §1

[10] = tested on: PPARg:RXRa 90nM:30nM, anti-RXR (NR concentration 90 nM, RXRa partner concentration 30 nM)
In short: as §1

[11] = tested on: PPARg:RXRa DBDmut IVT, anti-RXR (DBD mutation: RXRa K156A/R161A, NR concentration 270 nM, RXRa partner concentration 90 nM)
In short: as §1

[12] = tested on: PPARg:RXRa IVT, anti-PPARg (NR concentration 270 nM, RXRa partner concentration 90 nM)
In short: as §1

[13] = tested on: PPARg DBDmut:RXRa IVT, anti-PPARg (DBD mutation: PPARg1 K132A/R137A, NR concentration 270 nM, RXRa partner concentration 90 nM)
In short: as §1

[14] = tested on: PPARg DBDmut IVT, anti-PPARg (DBD mutation: PPARg1 K132A/R137A, NR concentration 270 nM)
In short: as §1

[15] = tested on: PPARg homodimer (NR concentration 180 nM)
In short: as §1

[16] = tested on: PXR:RXRa (NR concentration 270 nM, RXRa partner concentration 90 nM)
In short: as §1

[17] = tested on: PXR homodimer (NR concentration 270 nM)
In short: as §1

[18] = tested on: RARa:RXR (NR concentration 270 nM, RXRa partner concentration 90 nM)
In short: as §1

[19] = tested on: RARa homodimer (NR concentration 270 nM)
In short: as §1

[20] = tested on: RARb:RXRa (NR concentration 270 nM, RXRa partner concentration 90 nM)
In short: as §1

Sequence	PBM binding z-score [1]	PBM binding z-score [2]	PBM binding z-score [3]	PBM binding z-score [4]	PBM binding z-score [5]	PBM binding z-score [6]	PBM binding z-score [7]	PBM binding z-score [8]	PBM binding z-score [9]	PBM binding z-score [10]	PBM binding z-score [11]	PBM binding z-score [12]	PBM binding z-score [13]	PBM binding z-score [14]	PBM binding z-score [15]	PBM binding z-score [16]	PBM binding z-score [17]	PBM binding z-score [18]	PBM binding z-score [19]	PBM binding z-score [20]
CCTACTGGGCCATTCAGACGTCATTGATCATATG	-0.301	-0.532	-0.873	-0.449	-0.437	0.168	0.616	0.206	0.0211	0.147	4.26	3.42	0.223	0.732	-0.0853	-0.71	-0.506	-0.696	-0.0635	-0.11
CCACCAAGGTGAACAAGGTCGTTGATTACTATTC	1.47	1.57	0.468	2.04	-0.359	2.63	1.21	1.23	-0.313	0.583	2.14	2.55	0.528	0.567	1.61	3.17	2.75	2.58	0.52	2.37
GGAACGAGGGCAAGTTGATAGCGGAGTTTGATGG	0.772	0.00493	-0.352	0.246	-0.525	1.7	0.963	1.16	0.00794	0.229	3.78	2.64	-0.0734	-0.677	0.26	0.392	0.189	0.406	-0.36	2.53
GCTATTAGTTGAAAGGGGAACCGAATGATTCTCG	0.138	0.218	-0.112	-0.0843	-0.157	0.798	1.19	3.07	1.25	2.62	0.8	0.272	-0.324	-0.088	0.558	-0.107	0.237	0.154	0.912	0.185
AATACAGAGTCATCGTAGGCCAGAGTACGCACAG	0.102	0.331	-0.311	-0.227	-0.569	-0.149	0.955	0.273	-0.0148	0.175	0.0374	0.268	0.399	0.579	-0.714	-0.113	-0.387	-0.0799	0.026	0.17
AGCCAAAGTTCACTAGGTAACGTAAGATTCAGCT	4.84	4.92	2.67	2.81	0.629	4.51	5.95	5.78	3.24	5.12	2.5	4.42	0.974	0.266	2.28	3.96	2.4	2.78	0.158	4.68
CTCGAAAGGTCGTGCTCAAGTGAGTATACCAAAC	5.4	3.95	0.0272	3.51	0.363	4.73	2.57	3.77	0.732	2.35	0.992	1.58	1.46	0.784	1.8	3.15	0.371	3.74	-0.14	3.97
TCTAGTAGTTGAAGGGCAACCGACGAGTCCGTTT	0.63	0.618	-0.0916	0.268	-0.134	0.455	-0.018	1.65	2.83	2.22	1.78	0.527	0.13	-0.187	0.499	0.507	0.346	-0.0241	0.58	1.4
ATCGAAAGGTCGGAGGTGAGTATACCCACCCGAA	2.56	2.13	-0.237	1.67	0.308	3.57	2.78	3.13	1.04	2.13	-0.278	1.78	1.11	0.559	1.66	1.87	0.241	2.79	0.0274	3.28
AGAATGTGGTTATACGTAGATCAGGGAAGAAAGT	0.107	0.271	0.177	0.318	-0.0614	0.259	0.647	0.356	0.568	0.428	-0.104	0.38	1.04	0.755	0.355	0.214	0.82	0.282	0.734	0.0601
CTACGAAGGTGAACAAGGTCGTTGATTACTATTC	1.63	1.54	0.18	1.91	-0.34	2.66	0.958	1.03	-0.0387	0.552	2.27	2.28	0.435	0.389	0.63	2.98	1.39	2.46	0.451	2.33
CAAACTTGGTCAAGGTCAAAGTCGGTTTGTGCCA	4.61	4.38	2.94	3.8	0.689	4.46	2.73	3.77	1	2.73	2.24	3.79	0.249	1.03	1.86	4.45	1.54	4.15	0.201	4.12
CGTCCAAGGTCAGAGAGGTCAGTCAATGCCGAGT	6.08	5.49	3.45	4.65	0.441	4.81	3.37	4.63	1.03	2.63	2.82	3.35	-0.282	-0.369	4.06	6.13	12.6	5.82	1.78	5.12
CCTAGCAGGCCAGGGTCACTCAAGCATTTCGCTT	2.38	1.67	-0.285	1.95	-1.05	3.1	0.907	1.65	-0.362	0.635	0.393	0.98	-0.961	-1.38	1.04	2.63	-0.595	3.17	-0.537	2.73
